From PubChem
CDK5 inh: blocks human CDK5/p35 kinase activity; Q00535+Q15078; Recombinant CDK5/p35, ADP-Glo luminescence, 60 min; inhibition, % at 10 µM; 330,000 compounds, 0.01% hits;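 active = highest replicate inhibition of at least 50% and at least 75% of replicates reaching 50%; inconclusive = only one of the two criteria met; inactive = both criteria failed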
PglD DTNB: PglD (C. jejuni) enzyme inhibition. purified PglD enzyme, DTNB colorimetric CoA detection. inhibition, % at 12.5 µM. 360,000 compounds, 0.098% hits. AID 602405; in the data active = inhibition above about 16%, passing the limit was not always enough; inconclusive = no clear call, values can overlap the other calls
SIRT5 block: inhibitors of human sirtuin-5 desuccinylase; 330,000 compounds, 1.1% hits; Q9NXA8; inhibition, % at 15 µM; Purified SirT5, succinyl-peptide AMC, trypsin-coupled fluorescence; AID 652115; in the data active = inhibition above about 15%; inconclusive = no clear call, values can overlap the other calls
Target sequence (Q9NXA8 whole entry, looked up): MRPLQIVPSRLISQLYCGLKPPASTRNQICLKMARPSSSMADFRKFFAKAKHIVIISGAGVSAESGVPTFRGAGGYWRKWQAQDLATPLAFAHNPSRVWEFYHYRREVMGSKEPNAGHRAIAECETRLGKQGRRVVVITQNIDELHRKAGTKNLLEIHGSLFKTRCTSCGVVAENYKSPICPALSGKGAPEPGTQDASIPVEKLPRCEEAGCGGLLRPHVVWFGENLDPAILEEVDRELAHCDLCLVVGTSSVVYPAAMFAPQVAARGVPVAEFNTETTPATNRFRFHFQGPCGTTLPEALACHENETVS
dFosB act-1: enhances mouse delta FosB homodimer DNA binding. P13346. purified delta FosB, TAMRA-CDK5 oligo fluorescence polarization; percent of positive-control signal above neutral wells. activation, % at 25 µM. 340,000 compounds, 0.99% hits. AID 493131;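 active = mean activation above about 17%, with every replicate also reaching it, limit read from the data, passing the limit was not always enough; inconclusive = only one of the two conditions met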
Target sequence (P13346 whole entry, looked up): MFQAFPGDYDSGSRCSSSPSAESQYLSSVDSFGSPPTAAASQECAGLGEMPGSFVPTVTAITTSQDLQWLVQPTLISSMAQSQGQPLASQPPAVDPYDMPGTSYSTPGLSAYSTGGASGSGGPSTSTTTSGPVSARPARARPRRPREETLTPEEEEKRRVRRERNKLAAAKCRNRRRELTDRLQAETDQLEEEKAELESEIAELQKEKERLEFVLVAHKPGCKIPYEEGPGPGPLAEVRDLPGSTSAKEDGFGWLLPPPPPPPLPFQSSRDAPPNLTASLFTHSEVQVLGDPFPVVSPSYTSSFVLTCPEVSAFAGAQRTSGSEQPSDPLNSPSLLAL
PvdQ acylase: blocks Pseudomonas aeruginosa PvdQ acylase activity. AID 488965. 340,000 compounds, 0.063% hits. inhibition, % at 10 µM. purified PvdQ acylase, fluorescence plate reader; in the data active = inhibition above about 30%, passing the limit was not always enough; inconclusive = no clear call, values can overlap the other calls
FGF22 binding: binders of recombinant human FGF22 by thermal shift; AID 651658; Q9HCT0; activity (Tm shift, normalised), % at 9.99 µM; 340,000 compounds, 1.5% hits; SYPRO orange fluorescence; percent of sucrose octasulfate shift, DMSO zero;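 active = mean Tm shift, scaled 0 neutral to 100 positive control, at about 1.3% or above, every replicate too, limit read from the data; inconclusive = no clear call, values can overlap the other calls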
dFosB act-2: delta FosB (mouse) homodimer activation; shares compounds with dFosB act-1; purified delta FosB, TAMRA-CDK5 oligo fluorescence polarization; normalised: neutral wells 0, positive control 100; activation, % at 24.9 µM; 2,400 tested, under 10 active;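 active = highest replicate activation at or above 34% and every replicate reaching that threshold; inconclusive = meets only one of the two criteria; inactive = meets neither criterion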;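 also: higher polarization means more probe DNA bound by delta FosB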
Hits are given with their value; . = inactive; ? = inconclusive; / = not tested or not shown. Only some compounds are listed: those with a hit (about 2.8% of all), similar ones and a draw of the others.

SMILES	CDK5 inh	PglD DTNB	SIRT5 block	dFosB act-1	PvdQ acylase	FGF22 binding	dFosB act-2
CC(C)C[C@@H]1NC(=O)[C@@H]2C[C@H](C(=O)NCc3ccc(F)cc3)[C@H](c3ccc(O)cc3)N2C1=O	/	.	.	/	/	/	/
COc1cccc(NC(=O)N(C)C[C@@H]2Oc3cc(C#Cc4ccccc4)ccc3S(=O)(=O)N([C@@H](C)CO)C[C@H]2C)c1	/	.	/	/	/	.	/
COc1ccc(S(=O)(=O)/N=C2/NC(=O)/C(=C\c3ccco3)S2)cc1	.	/	/	.	.	/	/
CCOC(=O)c1sc(NC(=O)Nc2ccc(Cl)cc2)cc1C	.	.	/	24	.	/	.
CCCCN(CC)CCCNC(=S)Nc1ccc2nc(N3CCN(C)CC3)cc(C)c2c1	.	.	.	.	.	.	/
Cc1ccc(CCNC(=O)c2ccc(NC3=NC4CS(=O)(=O)CC4S3)cc2)cc1 (configuration not stated)	.	.	.	.	.	.	/
CC(C)C[C@H](NC(=O)[C@@H]1Cc2ccccc2CN1)C(=O)Nc1ccc(C(C)C)cc1	.	.	.	23.3	.	.	.
COc1cccc(-c2ccc3n(c2=O)C[C@@H]2[C@@H](CO)[C@H](C(=O)NCCN4CCCCC4)N(C)[C@H]32)c1	/	.	.	/	/	.	/
C/C(=N\NC(=O)CSc1nc2ccccc2o1)c1cccc(O)c1	.	.	.	25	.	.	.
CCCNC(=O)N1CCC2(CC1)CN(C(=O)CC)[C@H](CO)c1c2c2ccc(OC)cc2n1C	/	/	/	/	/	.	/
O=C(Nc1ccc([N+](=O)[O-])cc1)Nc1nc(-c2ccc(Cl)s2)cs1	.	/	.	29	.	.	.
CC(=O)NC[C@H]1[C@@H](c2ccc(-c3ccccc3F)cc2)[C@@H](CO)N1CCC(F)(F)F	/	/	.	/	/	/	/
COC(=O)c1c(NC(=O)CSc2n[nH]c(N)n2)sc(C)c1C	.	.	/	.	.	/	/
COc1cc(C(=O)Nc2nnc(-c3sccc3C)s2)cc(OC)c1OC	.	.	/	17	.	/	.
CCC(=O)N1C[C@@H](C)[C@@H](OC)CN(C)C(=O)c2cc(NC(=O)Nc3ccccc3)ccc2OC[C@@H]1C	/	.	.	/	/	.	/
CC1Cc2ccccc2N1C(=O)c1cnc2ccccn2c1=O (configuration not stated)	.	.	/	.	.	/	/
O=C(CCCl)Nc1nnc(SCC(=O)NC2CCCC2)s1	.	.	60.4	19.6	.	.	.
O=C(CCc1nc2ccccc2c(=O)[nH]1)NCCN1C(=O)S/C(=C\c2ccc(OC(F)F)cc2)C1=O	.	.	.	46.5	.	.	.
O=C(Nc1ccc2c(c1)[C@H]1C[C@H](CC(=O)N3CCCCC3)O[C@@H](CO)[C@H]1O2)C1CCOCC1	/	.	.	/	/	.	/
Cc1sc(NC(=O)CSc2nnc(COc3ccccc3)n2C)c(C#N)c1C	.	/	/	.	.	/	/
CCCCC(C(=O)NC1CCCC1)N(C(=O)c1snc(C(N)=O)c1N)c1ccc(OCC)cc1 (configuration not stated)	.	.	.	.	.	.	/
CCOC(=O)c1cnc2c(cnn2C)c1NCc1ccc(OC)cc1	.	.	.	29.4	.	.	.
O=C(C[C@H]1C=C[C@@H](NC(=O)Nc2cc(F)ccc2F)[C@@H](CO)O1)Nc1ccc(-c2ccccc2)cc1	/	/	.	/	/	.	/
CCCC(C(=O)NC1CCCC1)N(C(=O)c1snc(C(N)=O)c1N)c1ccc(F)cc1 (configuration not stated)	.	.	.	24	.	.	.
COc1ccc(C(=O)Nc2nnc(SCC(=O)NCc3ccco3)s2)cc1OC	.	.	.	26.4	.	.	.
SMILES	CDK5 inh	PglD DTNB	SIRT5 block	dFosB act-1	PvdQ acylase	FGF22 binding	dFosB act-2
CN1CCN(c2ccc(-c3cccc(NC(=O)COc4ccc(Cl)cc4Cl)c3)nn2)CC1	.	/	.	28	.	.	.
CCOc1ccc2nc(C)cc(Nc3ccc4c(c3)OCCO4)c2c1	.	.	/	43.5	.	/	.
COc1cccc(C(=O)Nc2nnc(SCC(=O)NC3CC3)s2)c1	.	.	.	52.6	.	.	.
O=C([C@@H]1[C@@H](CO)[C@@H]2Cn3c(cccc3=O)[C@H]1N2C(=O)c1ccccc1)N1CCCCC1	/	.	.	/	/	.	/
COc1ccc(N(C(=O)c2snc(C(N)=O)c2N)C(C(=O)NC2CCCCC2)c2ccc(F)cc2)c(OC)c1 (configuration not stated)	.	.	.	40	.	.	.
COc1ccc(N(C(=O)c2snc(C(N)=O)c2N)C(C(=O)NC2CCCC2)c2cccs2)cc1OC (configuration not stated)	.	/	.	37	.	.	.
Cn1nc2c3cc(F)ccc3n(Cc3ccc(F)cc3)cc-2c1=O	.	/	.	.	.	.	/
COc1ccc(/C=N/NC(=O)c2cc(-c3ccccc3)nc3ccccc23)c(OC)c1	.	/	.	23	.	.	.
CCC(=O)Nc1nnc(SCC(=O)NCc2ccc3c(c2)OCO3)s1	.	.	.	22.6	.	.	.
NC(=O)c1nsc(C(=O)N(c2ccccc2F)C(C(=O)NCc2ccc(F)cc2)c2ccc(O)cc2)c1N (configuration not stated)	.	.	.	44	.	.	.
CC1=[N+](C)N(c2ccccc2)C(=O)C1N=Cc1ccccc1Cl (configuration not stated)	.	.	.	.	.	.	/
C[C@H](CO)N1C[C@H](C)[C@H](CN(C)Cc2ccc(Oc3ccccc3)cc2)Oc2ccc(NC(=O)c3ccncc3)cc2C1=O	/	.	.	/	/	.	/
NC(N)=NC(=O)c1nc(Cl)c(N2CCCCCC2)nc1N	.	.	.	26.5	.	.	.
CCN(CC)S(=O)(=O)c1ccc(Cl)c(C(=O)N2CCc3ccccc32)c1	.	/	/	.	.	/	/
O=C(CSc1nc(-c2ccccc2)cc(C(F)(F)F)n1)NCc1cccs1	.	/	/	26.8	.	/	.
COCCNC(=O)C[C@H]1CC[C@H]2[C@H](COc3ccc(NC(=O)Cc4ccccc4)cc3C(=O)N2C)O1	/	.	.	/	/	.	/
O=C(/C=C/c1ccc(F)cc1)NC(=S)Nc1ccccc1C(=O)NC1CCCCC1	.	/	/	21.6	.	/	.
COc1ccc(-n2nc(C(=O)NCC(=O)NCc3cccc(F)c3)c3ccccc3c2=O)cc1Cl	.	.	.	25.6	.	.	.
